# Measurements taken from PubChem BioAssay AID1159580 (chemical genetic matrix, 2015).
# Values joined by “and” are separate entries in the source; they are usually repeats but may differ in a detail not shown here. Identical values can stand only once. About 2,000 (36%) of roughly 5,500 compounds were called active. Roughly 18% stayed inconclusive and do not appear here. This is one part of the list. Values without a mark were called inactive. Cut-off read from the data, not from the text of the source: active = normalized growth mostly below about 0.91 (no sharp cut-off); inconclusive = no clear call, values can overlap the other calls; inactive = mostly above about 0.92.
# Experiment: chemical genetic growth profiling, strain panel (AID 1159580);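 note: tested at 20 µM; growth read once vehicle control cultures reached saturation at 30 °C; 1 = growth at the plate median or of vehicle wells; lower values mean less growth of the strain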
# Settings: S. cerevisiae deletion strains, growth OD
smiles,measurement,setting,value
CN[C@@H]1C(O)[C@@H](O[C@@H]2[C@@H](O)[C@H](O[C@H]3OC(CN)=CC[C@H]3N)[C@@H](N)C[C@H]2N)OC[C@]1(C)O (some centres undefined),normalized growth,"locus YAL013W, strain DEP1, active compounds read low",1.02
same,normalized growth,"locus YAL021C, strain ccr4, active compounds read low",1.01
same,normalized growth,"locus YAL026C, strain drs2, active compounds read low",0.99
same,normalized growth,"locus YAL030W, strain snc1, active compounds read low",1.01
same,normalized growth,"locus YBL061C, strain skt5, active compounds read low",1.01
same,normalized growth,"locus YBR009C, strain hhf1, active compounds read low",0.968
same,normalized growth,"locus YBR021W, strain FUR4, active compounds read low",1.02
same,normalized growth,"locus YBR023C, strain chs3, active compounds read low",1.01
same,normalized growth,"locus YBR171W, strain sec66, active compounds read low",1.02
same,normalized growth,"locus YBR229C, strain ROT2, active compounds read low",1.02
same,normalized growth,"locus YBR231C, strain swc5, active compounds read low",1.02
same,normalized growth,"locus YBR279W, strain paf1, active compounds read low",1
same,normalized growth,"locus YCL011C, strain gbp2, active compounds read low",1
same,normalized growth,"locus YCL016C, strain dcc1, active compounds read low",0.997
same,normalized growth,"locus YCL029C, strain bik1, active compounds read low",0.997
same,normalized growth,"locus YCL061C, strain MRC1, active compounds read low",1.03
same,normalized growth,"locus YCL069W, strain vba3, active compounds read low",1.01
same,normalized growth,"locus YCR088W, strain abp1, active compounds read low",1.01
same,normalized growth,"locus YDL005C, strain med2, active compounds read low",1.01
same,normalized growth,"locus YDL035C, strain GPR1, active compounds read low",1.02
same,normalized growth,"locus YDL040C, strain nat1, active compounds read low",1.01
same,normalized growth,"locus YDL074C, strain BRE1, active compounds read low",1.08
same,normalized growth,"locus YDL101C, strain DUN1, active compounds read low",1.04
same,normalized growth,"locus YDL134C, strain PPH21, active compounds read low",1.02
same,normalized growth,"locus YDL185W, strain tfp1, active compounds read low",1
same,normalized growth,"locus YDL192W, strain arf1, active compounds read low",0.995
same,normalized growth,"locus YDR001C, strain nth1, active compounds read low",1.02
same,normalized growth,"locus YDR069C, strain doa4, active compounds read low",1.02
same,normalized growth,"locus YDR101C, strain arx1, active compounds read low",0.987
same,normalized growth,"locus YDR137W, strain rgp1, active compounds read low",0.998
same,normalized growth,"locus YDR150W, strain NUM1, active compounds read low",1.02
same,normalized growth,"locus YDR159W, strain sac3, active compounds read low",0.989
same,normalized growth,"locus YDR162C, strain NBP2, active compounds read low",1.03
same,normalized growth,"locus YDR195W, strain ref2",1.03
same,normalized growth,"locus YDR297W, strain sur2, active compounds read low",1.02
same,normalized growth,"locus YDR334W, strain swr1, active compounds read low",1.02
same,normalized growth,"locus YDR335W, strain msn5, active compounds read low",1.01
same,normalized growth,"locus YDR388W, active compounds read low",0.985
same,normalized growth,"locus YDR392W, strain spt3, active compounds read low",0.959
same,normalized growth,"locus YDR502C, strain sam2, active compounds read low",1.01
same,normalized growth,"locus YEL003W, strain gim4, active compounds read low",1.01
same,normalized growth,"locus YEL037C, strain rad23, active compounds read low",1.02
same,normalized growth,"locus YEL061C, strain CIN8 (second series), active compounds read low",1.02
same,normalized growth,"locus YEL061C, strain CIN8, active compounds read low",1.07
same,normalized growth,"locus YER015W, strain faa2, active compounds read low",1.02
same,normalized growth,"locus YER016W, strain bim1, active compounds read low",0.979
same,normalized growth,"locus YER110C, active compounds read low",0.96
same,normalized growth,"locus YER111C, strain swi4, active compounds read low",1.02
same,normalized growth,"locus YER155C, strain BEM2 (second series), active compounds read low",0.996
same,normalized growth,"locus YER155C, strain BEM2, active compounds read low",1
same,normalized growth,"locus YER167W, strain BCK2, active compounds read low",1.02
same,normalized growth,"locus YFR010W, strain ubp6, active compounds read low",1.03
same,normalized growth,"locus YGL078C, strain dbp3, active compounds read low",0.985
same,normalized growth,"locus YGL086W, strain mad1, active compounds read low",0.994
same,normalized growth,"locus YGL167C, strain pmr1, active compounds read low",1.02
same,normalized growth,"locus YGL173C, strain kem1, active compounds read low",1.02
same,normalized growth,"locus YGL227W, strain vid30, active compounds read low",1.02
same,normalized growth,"locus YGL240W, strain doc1, active compounds read low",1.03
same,normalized growth,"locus YGL248W, strain PDE1, active compounds read low",1.03
same,normalized growth,"locus YGL253W, strain hxk2, active compounds read low",1
same,normalized growth,"locus YGR078C, strain PAC10, active compounds read low",1.03
same,normalized growth,"locus YGR135W, strain pre9, active compounds read low",1.01
same,normalized growth,"locus YGR229C, strain SMI1, active compounds read low",1.05
same,normalized growth,"locus YGR252W, strain gcn5, active compounds read low",0.651 (active)
same,normalized growth,"locus YHR013C, strain ard1, active compounds read low",1.01
same,normalized growth,"locus YHR027C, strain rpn1, active compounds read low",1
same,normalized growth,"locus YHR030C, strain SLT2, active compounds read low",1 and 0.98
same,normalized growth,"locus YHR079C, strain IRE1 (second series), active compounds read low",1
same,normalized growth,"locus YHR079C, strain IRE1, active compounds read low",0.95
same,normalized growth,"locus YHR129C, strain ARP1, active compounds read low",1.02
same,normalized growth,"locus YHR142W, strain chs7, active compounds read low",1.02
same,normalized growth,"locus YHR200W, strain rpn10, active compounds read low",1
same,normalized growth,"locus YIL066C, strain RNR3, active compounds read low",1.02
same,normalized growth,"locus YIL073C, strain SPO22, active compounds read low",1.03
same,normalized growth,"locus YIL125W, strain kgd1, active compounds read low",1.01
same,normalized growth,"locus YIR030C, strain dcg1, active compounds read low",0.995
same,normalized growth,"locus YJL092W, strain hpr5, active compounds read low",1.02
same,normalized growth,"locus YJL095W, strain BCK1 (second series), active compounds read low",1.01
same,normalized growth,"locus YJL095W, strain BCK1, active compounds read low",1.06 and 0.978
same,normalized growth,"locus YJL115W, strain asf1, active compounds read low",1.02
same,normalized growth,"locus YJL129C, strain trk1, active compounds read low",1.02
same,normalized growth,"locus YJL134W, strain LCB3, active compounds read low",1.02
same,normalized growth,"locus YJL154C, strain vps35, active compounds read low",1.01
same,normalized growth,"locus YJL164C, strain tpk1, active compounds read low",1.01
same,normalized growth,"locus YJL166W, strain qcr8, active compounds read low",1.03
same,normalized growth,"locus YJL168C, strain set2, active compounds read low",0.997
same,normalized growth,"locus YJL187C, strain SWE1 (second series), active compounds read low",1.03
same,normalized growth,"locus YJR043C, strain POL32, active compounds read low",1.2 [resistant] (active)
same,normalized growth,"locus YJR066W, strain TOR1, active compounds read low",0.96
